What is called AC50 is the concentration at which the activity in the assay is half-maximal.

Consider 39 compounds from PubChem BioAssay (EPA / NIEHS).

Results filed as inconclusive are left out. Activity calls are given as the source filed them. Rule for the calls: active = hit-call score of the fitted dose curve at least 0.9, where 1 is the maximum; inconclusive = response in the unintended direction; inactive = score below 0.9.

The first test can be described thus: TOX21_p53_BLA_p2_viability: Viability Assessment in the Tox21 HCT-116 p53 Agonism Beta-lactamase Assay, Phase 2 (AID 2283591).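 Note: actives lower the ATP signal meaning cytotoxicity.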 The method in brief: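 HCT116 p53-bla cells, 4000/well, dosed after 5 h plating (217-fold dilution of DMSO stocks) and incubated 16 h at 37C. Viability taken as cellular ATP by CellTiter-Glo luminescence after 30 min RT; signal loss marks cytotoxicity.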
Regarding `Cc1onc(-c2ccccc2)c1C(=O)N[C@@H]1C(=O)N2[C@@H]1SC(C)(C)[C@@H]2C(=O)O`, the result was inactive. The same measure, in the same setting: with `c1ccc(COCc2ccccc2)cc1` the entry was “inactive”; with `Nc1ccc2c3c(cccc13)-c1ccccc1-2`, “inactive”. The same measure, in the same setting: with `O=C(O)c1cc2ccccc2c(Cc2c(O)c(C(=O)O)cc3ccccc23)c1O` the entry was “inactive”; with `NS(=O)(=O)c1cc2c(cc1Cl)NC(CSCc1ccccc1)=NS2(=O)=O`, “inactive”; with `O=c1[nH]cnc2ccccc12`, “inactive”. Same read-out and setting: with `CS(=O)(=O)c1ccc([C@@H](O)[C@@H](CF)NC(=O)C(Cl)Cl)cc1` the entry was “inactive”. Take `CNS(=O)(=O)CCc1ccc2[nH]cc(C3CCN(C)CC3)c2c1`: the call was inactive. Same read-out and setting: with `CC(=O)Nc1cccc(C)c1` the entry was “inactive”.

Consider `CN1C(C)(C)CCCC1(C)C`, for which the compound was called inactive. As for `OC1OC[C@@H](O)[C@H](O)[C@@H]1O` (stereo partly specified), the call was inactive. Still for that read-out and setting: with `Cn1c(=O)c2c(ncn2CC(O)CO)n(C)c1=O` (stereo unspecified) the entry was “inactive”. Same read-out and setting: with `O=C1c2c(O)cccc2C([C@@H]2O[C@H](CO)[C@@H](O)[C@H](O)[C@H]2O)c2cc(CO)cc(O)c21` (stereo partly specified) the entry was “inactive”; with `Nc1c(NC/C=C\COc2cc(CN3CCCCC3)ccn2)c(=O)c1=O`, “inactive”. Same read-out and setting: with `CCCNCC(O)COc1ccccc1C(=O)CCc1ccccc1` (stereo unspecified) the entry was “inactive”; with `O=C1C=CCCC1`, “inactive”. As for `Cc1cc(-c2ccc(N=Nc3c(S(=O)(=O)O)cc4cc(S(=O)(=O)O)cc(N)c4c3O)c(C)c2)ccc1N=Nc1c(S(=O)(=O)O)cc2cc(S(=O)(=O)O)cc(N)c2c1O`, the compound was classed as inactive.

`O=P(O)(O)C(O)(Cc1cnc2ccccn12)P(=O)(O)O`: the outcome was inactive. On the same count and under the same terms, with `C[C@]12CCC(=O)C=C1CC[C@@H]1[C@@H]2[C@@H](O)C[C@@]2(C)[C@H]1CC[C@]2(O)C(=O)COC(=O)CCC(=O)O` the entry was “inactive”. Regarding `Clc1ccccc1-c1nc(-c2ccncc2)no1`, the call was inactive. Same read-out and setting: with `NC(=S)Nc1cccc2ccccc12` the entry was “inactive”; with `CC(C)(C)C(=O)Oc1ccc(S(=O)(=O)Nc2ccccc2C(=O)NCC(=O)O)cc1`, “inactive”; with `CC(=O)N(CC(C)C(=O)O)c1c(I)cc(I)c(N)c1I` (stereo unspecified), “inactive”. The same measure, in the same setting: with `CC1(C)[C@@H](OC(=O)CCC(=O)O)CC[C@]2(C)[C@H]3C(=O)C=C4[C@@H]5C[C@@](C)(C(=O)O)CC[C@]5(C)CC[C@@]4(C)[C@]3(C)CC[C@@H]12` the entry was “inactive”; with `CNCCCN1c2ccccc2CCc2ccccc21`, “inactive”.

In the case of `CN1C(CCl)Nc2cc(Cl)c(S(N)(=O)=O)cc2S1(=O)=O` (stereo unspecified), the result was inactive. `O=C1NC2CCCCN2C12CCN(CCCN1c3ccccc3CCc3ccc(Cl)cc31)CC2` (stereo unspecified): the AC50 was 37.5 µM (active). Take `O=C(CCC1CCN(Cc2ccccc2)CC1)c1ccc2c(c1)NCCCC2`: the compound was classed as inactive.

Regarding `CC(=O)CC(c1ccc([N+](=O)[O-])cc1)c1c(O)c2ccccc2oc1=O` (stereo unspecified), the compound was called inactive. Still for that read-out and setting: with `Cn1ccc2cc3c(cc21)CCN3C(=O)Nc1cccnc1` the entry was “inactive”; with `Nc1nc2c(ncn2CCC(CO)CO)c(=O)[nH]1`, “inactive”. As for `Cc1cccc(Nc2ccncc2S(=O)(=O)NC(=O)NC(C)C)c1`, the compound was classed as inactive. For the compound `COc1ccccc1OCCNCC(O)COc1cccc2[nH]c3ccccc3c12` (stereo unspecified), the result was inactive. As for `CCC(C)(C)C(=O)O`, the compound was classed as inactive. Still for that read-out and setting: with `Cc1ccc(C(C)NC(=O)[C@@H](NC(=O)OC(C)C)C(C)C)cc1` (stereo partly specified) the entry was “inactive”; with `O=C(CCCCCCCCC#CI)Oc1ccccc1`, “inactive”. The same measure, in the same setting: with `O=C(O)c1ccc(CO)o1` the entry was “inactive”. Same read-out and setting: with `CCOC(=O)NCCC[Si](OCC)(OCC)OCC` the entry was “inactive”; with `O=C1c2ccccc2CN2C(=O)c3ccccc3CN12`, “inactive”.

A short description of another test: TOX21_p53_BLA_p4_viability: Viability Assessment in the Tox21 HCT-116 p53 Agonism Beta-lactamase Assay, Phase 4 (AID 2283597).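 Note: hits lower the luminescence signal meaning cytotoxicity.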 The method in brief: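 Compound exposure of HCT116 cells lasts 16 h at 37C, 5% CO2, with DMSO stocks diluted 217-fold. Cellular ATP is then quantified by CellTiter-Glo luminescence after 30 min at room temperature.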
Consider `Cc1onc(-c2ccccc2)c1C(=O)N[C@@H]1C(=O)N2[C@@H]1SC(C)(C)[C@@H]2C(=O)O`, for which the outcome was inactive. Regarding `c1ccc(COCc2ccccc2)cc1`, the call was inactive. The same measure, in the same setting: with `Nc1ccc2c3c(cccc13)-c1ccccc1-2` the entry was “inactive”; with `O=C(O)c1cc2ccccc2c(Cc2c(O)c(C(=O)O)cc3ccccc23)c1O`, “inactive”; with `O=c1[nH]cnc2ccccc12`, “inactive”. On the same count and under the same terms, with `CNS(=O)(=O)CCc1ccc2[nH]cc(C3CCN(C)CC3)c2c1` the entry was “inactive”; with `CC(=O)Nc1cccc(C)c1`, “inactive”; with `OC1OC[C@@H](O)[C@H](O)[C@@H]1O` (stereo partly specified), “inactive”. Still for that read-out and setting: with `Cn1c(=O)c2c(ncn2CC(O)CO)n(C)c1=O` (stereo unspecified) the entry was “inactive”; with `O=C1c2c(O)cccc2C([C@@H]2O[C@H](CO)[C@@H](O)[C@H](O)[C@H]2O)c2cc(CO)cc(O)c21` (stereo partly specified), “inactive”. With `CCCNCC(O)COc1ccccc1C(=O)CCc1ccccc1` (stereo unspecified), the call was inactive.

For the compound `Cc1cc(-c2ccc(N=Nc3c(S(=O)(=O)O)cc4cc(S(=O)(=O)O)cc(N)c4c3O)c(C)c2)ccc1N=Nc1c(S(=O)(=O)O)cc2cc(S(=O)(=O)O)cc(N)c2c1O`, the concentration at half-maximal activity (AC50) is 20.6 µM (active). In the case of `C[C@]12CCC(=O)C=C1CC[C@@H]1[C@@H]2[C@@H](O)C[C@@]2(C)[C@H]1CC[C@]2(O)C(=O)COC(=O)CCC(=O)O`, the compound was classed as inactive. On the same count and under the same terms, with `Clc1ccccc1-c1nc(-c2ccncc2)no1` the entry was “inactive”. Turning to `NC(=S)Nc1cccc2ccccc12`, the result was inactive.

In the case of `CC(C)(C)C(=O)Oc1ccc(S(=O)(=O)Nc2ccccc2C(=O)NCC(=O)O)cc1`, the call was inactive. On to `CC(=O)N(CC(C)C(=O)O)c1c(I)cc(I)c(N)c1I` (stereo unspecified), for which the compound was called inactive. As for `CNCCCN1c2ccccc2CCc2ccccc21`, the call was inactive. Still for that read-out and setting: with `CN1C(CCl)Nc2cc(Cl)c(S(N)(=O)=O)cc2S1(=O)=O` (stereo unspecified) the entry was “inactive”. Regarding `O=C1NC2CCCCN2C12CCN(CCCN1c3ccccc3CCc3ccc(Cl)cc31)CC2` (stereo unspecified), the AC50 was 43 µM (active). As for `O=C(CCC1CCN(Cc2ccccc2)CC1)c1ccc2c(c1)NCCCC2`, the result was inactive. On the same count and under the same terms, with `CC(=O)CC(c1ccc([N+](=O)[O-])cc1)c1c(O)c2ccccc2oc1=O` (stereo unspecified) the entry was “inactive”; with `Cn1ccc2cc3c(cc21)CCN3C(=O)Nc1cccnc1`, “inactive”. The same measure, in the same setting: with `Nc1nc2c(ncn2CCC(CO)CO)c(=O)[nH]1` the entry was “inactive”. Still for that read-out and setting: with `Cc1cccc(Nc2ccncc2S(=O)(=O)NC(=O)NC(C)C)c1` the entry was “inactive”. In the case of `COc1ccccc1OCCNCC(O)COc1cccc2[nH]c3ccccc3c12` (stereo unspecified), the AC50 is 36.8 µM (active). Turning to `CCC(C)(C)C(=O)O`, the result was inactive. On the same count and under the same terms, with `Cc1ccc(C(C)NC(=O)[C@@H](NC(=O)OC(C)C)C(C)C)cc1` (stereo partly specified) the entry was “inactive”; with `O=C(CCCCCCCCC#CI)Oc1ccccc1`, “inactive”. The same measure, in the same setting: with `O=C(O)c1ccc(CO)o1` the entry was “inactive”; with `CCOC(=O)NCCC[Si](OCC)(OCC)OCC`, “inactive”; with `O=C1c2ccccc2CN2C(=O)c3ccccc3CN12`, “inactive”.
